Max response and Potency data for 37 compounds are collected here from PubChem BioAssay (NCATS).

Where “and” joins values, the source holds several entries; their conditions need not be identical. Equal values may be shown once. Records with an inconclusive call do not appear. Unmarked numbers belong to inactive results. Calls of active or inactive are those of the source. Calls follow the shape of the dose curve; as a rule, active = well fitted curve in the direction sought with a large enough effect; inconclusive = small, poorly fitted or top-dose-only effect, or another doubt; inactive = no such curve, though single readings can be large or run the other way. Where a SMILES comes first, the peptide text is derived from it. Bridges are numbered along the chain shown (N, C = ends). [ ]: non-standard residue; d: D form. Orn = NCCC[C@H](N)C(=O)O; Mpa = O=C(O)CCS
% is scaled to controls: 0 for no effect and ±100 for the full control effect; potency is read from the fitted curve at half-maximal effect.

The nature of this assay: qHTS Assay for Identifying Gametocytocidal Compounds (AID 743244).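 As to Max response: actives lower the fluorescent signal which means gametocytes are killed.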 The settings on record: P. falciparum 3D7 stage III-V gametocytes, alamarBlue, 72 h; max response: active compounds read low. An outline of the steps: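 Fluorescence at Ex 525/Em 598 nm, recorded 24 h after alamarBlue addition, reports residual metabolic activity of 3D7 gametocytes (stages III–V) following 72 h compound exposure at 37 °C, 5% CO2.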
On the technique in general: qHTS replaces the single test concentration by a dilution series.
With `COc1ccc(C(=O)Nc2ccccc2CCC2CCCCN2C)cc1` (configuration not stated), the max response is 14.2%.

On to `C=Cc1ccccc1`, for which the max response was 5.81%.

Consider `O=P(O)(O)C(Sc1ccc(Cl)cc1)P(=O)(O)O`, for which the max response is 17.7%.

Take `CCOc1ccc(C[C@H]2NC(=O)CCSSC[C@@H](C(=O)N3CCC[C@H]3C(=O)N[C@@H](CCCN)C(=O)NCC(N)=O)NC(=O)[C@H](CC(N)=O)NC(=O)[C@H]([C@@H](C)O)NC(=O)[C@H]([C@@H](C)CC)NC2=O)cc1` ([Mpa][dY](Et)ITNCP[Orn]G-NH2; disulfide 1-6): the max response is 12.3%.

For the compound `C1CNCCN1`, the max response is -4.23%.

In the case of `CCCCCCCCCC(=O)O`, the max response was 10.1%.

For `CCCCCCCC/C=C\CCCCCCCC(=O)OC[C@@H](O)[C@H]1OC[C@H](O)[C@H]1O`, the max response is -9.22%.

Take `COc1ccc(CNCC(O)COc2ccc3[nH]c(=O)ccc3c2)cc1OC` (configuration not stated): the max response is -1.67%.

With `NCCCC[C@H](NC(=O)[C@@H]1CCCN1C(=O)[C@@H]1CSSC[C@H](N)C(=O)N[C@@H](Cc2ccc(O)cc2)C(=O)N[C@@H](Cc2ccccc2)C(=O)N[C@@H](CCC(N)=O)C(=O)N[C@@H](CC(N)=O)C(=O)N1)C(=O)NCC(N)=O`, the max response is -14.9% and -14.7%.

On to `COc1cc2[nH]c(C)c(CCN3CCN(c4ccccc4)CC3)c2cc1OC`, for which the max response is 16.1%.

`CN(C)Cc1ccccc1`: the max response is 9.16%.

Consider `O=P(O)(O)C(O)(Cc1cnc2ccccn12)P(=O)(O)O`, for which the max response is -4.82%.

Consider `CS(=O)(=O)NC(=O)CCC/C=C\C[C@H]1C(=O)C[C@@H](O)[C@@H]1/C=C/[C@H](O)COc1ccccc1`, for which the max response was -11.4%.

As for `CC(CN(C)C)CN1c2ccccc2S(=O)(=O)c2ccccc21` (configuration not stated), the max response is -15.2%.

Consider `C=CCNC1=C2C[C@@H](C)C[C@H](OC)[C@H](O)[C@@H](C)/C=C(\C)[C@H](OC(N)=O)[C@@H](OC)/C=C\C=C(/C)C(=O)NC(=CC1=O)C2=O`, for which the Potency is 2.82 µM (active).

On to `CNC[C@@H]1CC[C@@H](N)[C@@H](O[C@H]2[C@H](O)[C@@H](O[C@H]3OC[C@](C)(O)[C@H](NC)[C@H]3O)[C@H](N)C[C@@H]2N)O1`, for which the max response is -11.2%.

Consider `CCCC(=O)N1CCCN(c2nc(N)c3cc(OC)c(OC)cc3n2)CC1`, for which the max response is 16.2%.

Turning to `CCOC(=O)Cc1cccc(-c2cc(CCCCCCc3ccc(O[C@H]4O[C@H](COC(C)=O)[C@@H](OC(C)=O)[C@H](OC(C)=O)[C@@H]4OC(C)=O)c(-c4cccc(CC(=O)OCC)c4)c3)ccc2O[C@H]2O[C@H](COC(C)=O)[C@@H](OC(C)=O)[C@H](OC(C)=O)[C@@H]2OC(C)=O)c1`, the max response is -24.7%.

`C/C(=C(/CCO)SSCC1CCCO1)N(C=O)Cc1cnc(C)nc1N` (configuration not stated): the max response was 4.64% and -7.81%.

With `O=S(O)CO`, the max response is 18.2%.

Consider `CCCCCCCC(=O)CC[C@@H]1[C@@H](C/C=C\CCCC(=O)OC(C)C)[C@@H](O)C[C@H]1O`, for which the max response is 0.0052%.

In the case of `O=c1[nH]cnc2[nH]cc(CN3CCCCC3)c12`, the max response was 10.8%.

On to `Oc1cccc(-c2c3nc(c(-c4cccc(O)c4)c4ccc([nH]4)c(-c4cccc(O)c4)c4nc(c(-c5cccc(O)c5)c5ccc2[nH]5)CC4)C=C3)c1`, for which the max response was -1.27% and -6.31%.

For `O=C[C@H](O)[C@@H](O)[C@H](O[C@H]1O[C@H](CO)[C@@H](O[C@H]2O[C@H](CO)[C@@H](O)[C@H](O)[C@H]2O)[C@H](O)[C@H]1O)[C@H](O)CO`, the max response is 10.4%.

Turning to `CC(CC(c1ccccc1)c1ccccc1)NC(C)(C)C` (configuration not stated), the max response is -8.24%.

For the compound `NC(=O)C[C@@H](N)C(=O)O`, the max response is -9.98%.

On to `CCOc1ccc(N=C(C)Nc2ccc(OCC)cc2)cc1`, for which the max response was -5.06%.

Turning to `O=C(O)CC(O)(CC(=O)O)C(=O)O`, the max response is -12%.

Take `C[N+](C)(CCCCCC[N+](C)(C)C1c2ccccc2-c2ccccc21)C1c2ccccc2-c2ccccc21`: the max response is -0.956%.

As to `CC(=O)S[C@@H]1CC2=CC(=O)CC[C@]2(C)[C@H]2CC[C@@]3(C)[C@@H](CC[C@@]34CCC(=O)O4)[C@H]12`, the max response was 15.7%.

In the case of `COC(C)=O`, the max response was 1.99%.

Turning to `CC(=O)[C@@]1(O)CC[C@H]2[C@@H]3C=C(Cl)C4=CC(=O)CC[C@]4(C)[C@H]3CC[C@@]21C`, the max response was -4.61%.

Turning to `O=C(O)c1cc2ccccc2c(Cc2c(O)c(C(=O)O)cc3ccccc23)c1O`, the max response is 60.7%.

For `CCCN(CC)C(CC)C(=O)Nc1c(C)cccc1C` (configuration not stated), the max response is 0.657%.

As for `CCC(=O)Oc1ccc2c(c1)CC[C@@H]1[C@@H]2CC[C@]2(C)[C@@H](OC(=O)CC)CC[C@@H]12`, the max response is -6.54%.

Consider `CCC(c1ccccc1)c1noc(CCN(CC)CC)n1` (configuration not stated), for which the max response is 15%.

With `O=S(O)CNc1ccc(S(=O)(=O)c2ccc(NCS(=O)O)cc2)cc1`, the max response was -0.921%.
